# HP1b chromo inh: HP1-beta chromodomain-methylated histone interaction inhibition. hit rate 0.56% among 390,000. Potency, µM (doses to about 114 µM), for the others: top-dose activity change, negative = inhibition, hits mostly inhibitors. P83916. AlphaScreen HP1-beta / biotin-H3K9me3 peptide binding; note: nearly all actives have a fitted effect of over 70% in size
# Target sequence (P83916 whole entry, looked up): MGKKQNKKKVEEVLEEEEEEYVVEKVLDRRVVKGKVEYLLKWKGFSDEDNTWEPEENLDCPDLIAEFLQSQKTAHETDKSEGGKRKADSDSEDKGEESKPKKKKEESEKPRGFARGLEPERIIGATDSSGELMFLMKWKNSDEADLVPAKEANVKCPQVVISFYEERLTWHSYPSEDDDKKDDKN
#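 AlphaScreen: HP1-beta (50 nM) preformed 30 min with biotin-H3(1-18)K9me3 peptide (50 nM) in PBS pH 7.4, 0.01% Tween-20. Compound added for 30 min at RT, then streptavidin donor/nickel chelate acceptor beads (10 ug/mL) for 30 min.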
# G9a block: inhibitors of human histone lysine methyltransferase G9a. Q96KQ7. Potency, µM (titrated, usually from 102 µM), without a hit: at the highest dose activity, negative = inhibition, hits mostly inhibitors. G9a H3K9 monomethylation, AlphaScreen, 2 h. AID 504332. hit rate 8.8% among 350,000; note: % is set by controls: 0 for no effect and ±100 for the full control effect; nearly all actives have a fitted effect of over 75% in size
# Target sequence (Q96KQ7 913-1193 limits assumed): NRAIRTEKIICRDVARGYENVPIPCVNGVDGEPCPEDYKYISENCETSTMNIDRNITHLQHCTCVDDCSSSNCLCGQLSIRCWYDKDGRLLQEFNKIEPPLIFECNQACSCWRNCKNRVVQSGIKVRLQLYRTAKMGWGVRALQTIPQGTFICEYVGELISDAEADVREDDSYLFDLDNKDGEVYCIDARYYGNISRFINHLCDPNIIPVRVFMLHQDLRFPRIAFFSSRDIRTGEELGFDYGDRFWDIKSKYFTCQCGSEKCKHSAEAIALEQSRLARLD
#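 AlphaScreen read-out: biotin-H3K9 peptide (500 nM) methylation by 20 nM enzyme with 20 uM SAM, 2 h at room temperature after 15 min compound preincubation; anti-monomethyl H3K9 antibody plus donor/acceptor beads, 10 min dark.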
# BAZ2B block: inhibitors of human BAZ2B bromodomain. Potency, µM (top dose mostly 114 µM), for the others: top-dose activity change, negative = inhibition, hits mostly inhibitors. AlphaScreen BAZ2B-H3K14Ac peptide displacement. Q9UIF8. hit rate 4.4% among 360,000; note: % is set by controls: 0 for no effect and ±100 for the full control effect; nearly all actives have a fitted effect of over 60% in size
#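 BAZ2B 50 nM plus b-H3(5-23)K14Ac 50 nM, PBS pH 7.4/0.01% Tween-20, 30 min RT; compound added (max 110 uM), 30 min RT; streptavidin donor/Ni-chelate acceptor beads 10 ug/mL final, 20 min dark; AlphaScreen read.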
# ALOX12 inh: inhibitors of human 12S-lipoxygenase ALOX12. P18054. purified 12hLO, xylenol orange hydroperoxide absorbance. hit rate 1.1% among 580,000. Potency, µM (series often up to 108 µM), for inactives: top-dose activity change, negative = inhibition, most hits filed as inhibitors. AID 1671190; note: % is set by controls: 0 for no effect and ±100 for the full control effect
#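 Hydroperoxide product was detected by ferrous iron/xylenol orange as the 573 to 405 nm absorbance ratio. Arachidonic acid at 40 uM (final) was turned over for 30 min at room temperature by 150 nM human 12hLO, pH 7.0 Hepes buffer, after 15 min compound preincubation.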
# PLK1 PBD block: blocks phosphopeptide binding to human PLK1 polo-box domain | P53350 | Plk1 PBD binding of FITC phosphopeptide, fluorescence polarization | Potency, µM, for the others: max response, negative = inhibition, usual class: inhibitors | hit rate 2.8% among 360,000 | AID 720504; note: series mostly up to about 57 µM; % is set by controls: 0 for no effect and ±100 for the full control effect; nearly all actives have a fitted effect of over 65% in size
# JMJD2A Tudor inh: JMJD2A Tudor domain (human) inhibition. O75164. AlphaScreen JMJD2A-Tudor / H3K4me3 peptide binding. Potency, µM (top dose mostly 114 µM), for the others: top-dose activity change, negative = inhibition, actives largely listed as inhibitors. hit rate 4.4% among 390,000. AID 504339; note: % is set by controls: 0 for no effect and ±100 for the full control effect; nearly all actives have a fitted effect of over 50% in size
# Numbers without * were called inactive; ? = inconclusive; / = no result shown; [ ] = another dose, or the depositor's remark. This is a sample that favours compounds with a hit; in the whole collection about 9% have one here. Calls come from the whole dose curve; as a rule, active = well fitted curve in the direction sought with a large enough effect; inconclusive = small, poorly fitted or top-dose-only effect, or another doubt; inactive = no such curve, though single readings can be large; an effect the other way counts as inactive or inconclusive. Potency is the fitted concentration of half-maximal effect.
SMILES,HP1b chromo inh,G9a block,BAZ2B block,ALOX12 inh,PLK1 PBD block,JMJD2A Tudor inh
CCOC(=O)c1ccc2c(c1)[n+](CC)c(C)n2-c1ccccc1,-25%,32µM*,?,?,-2%,1%
Cc1ccsc1CN(C(=O)COc1ccc(Cl)cc1)C1CCS(=O)(=O)C1 (stereo not drawn),32%,3%[59 µM],-11%,-16%,/,-7%
CCN(CC)CCCN(C/C=C/c1ccccc1)C/C=C/c1ccccc1,/,/,/,0.71µM*,/,/
COc1ccc(NC(=O)c2cc(=O)c3ccccc3o2)c(OC)c1,/,/,/,1%,/,/
Cc1ccc(C2NC(=O)CCC2[N+](=O)[O-])cc1 (stereo not drawn),-23%,-41%,8%,6%,19µM*,-14%[11.4 µM]
CCN(CC)c1ccc(NC(=S)NC(=O)c2cccs2)cc1,?,/,10µM*,18µM*,-8%,18µM*
O=C(CCS(=O)(=O)c1cc2c3c(c1)CCN3C(=O)CC2)Nc1cccc(Br)c1,17%,?,2%,45µM*,/,79µM*
CS(=O)(=O)N(CC(=O)NCc1ccccc1Cl)C1CCCCC1,11%,-7%,1%,-23%,-11%,-6%
CC(Sc1ncnc2sccc12)C(=O)Nc1ccc(S(=O)(=O)N2CCOCC2)cc1 (stereo not drawn),22%,/,/,10%,-2%,-2%
CN(C)c1ccc(NS(=O)(=O)c2cccc(Cl)c2)cc1,?,?,45µM*,?,-16%,32µM*
COc1ccc(C(=O)N/N=C(\C)CC(=O)Nc2ccc(N(C)C)cc2)c(OC)c1,?,13%[0.501 µM],40µM*,51%,-4%,?
COc1ccc(C(=O)NC(=S)Nc2cccc(NC(=O)c3ccco3)c2)cc1[N+](=O)[O-],19%,11%[59 µM],2%,?,-9%,-3%
COc1ccc2[nH]c3c(c2c1)CCN1C(=O)C(CC(=O)NCCc2ccccn2)C[C@H](C(=O)N2CCOCC2)[C@@]31CCC1CCCC1 (stereo partly drawn),19%,/,/,13%,30µM*,?
O=C(CCc1ccco1)CCc1ccco1,?,/,/,?,-13%,56µM*
CCOc1ccc(C(=O)Nc2ccc(N3CCN(C(C)=O)CC3)cc2)cc1[N+](=O)[O-],-14%,?,?,-14%,-4%,-27%
Cc1nc(C)c(C(=O)NNS(=O)(=O)c2ccc([N+](=O)[O-])cc2)s1,6%,7.9µM*,-3%,?,-6%,2µM*
CC(C)(C)C(=O)O/N=C1/C(=O)N(c2ccccc2)c2ccccc21,10%,22%,-3%[57.1 µM],?,-23%,?
O=C(Nc1ccc(N2CCCCC2)cc1)c1ccccc1,2%,?,-24%,-26%,4%,-28%
CC1CCc2sc(NC(=S)NC(=O)c3ccccc3)c(C#N)c2C1 (stereo not drawn),-11%,35µM*,?,?,?,-19%
O=C(CSCc1cnn(-c2ccccc2)c1-n1cccc1)NCc1ccc2c(c1)OCO2,1%,?,-30%,12%,-9%,?
COc1cc(NC(=O)C(NS(=O)(=O)c2ccc3c(c2)CCCC(=O)N3)C(C)C)cc(OC)c1 (stereo not drawn),15%,-3%[59 µM],-6%,-24%,/,-13%
CCOc1cc(/C=C2\C(=O)ON=C2c2ccccc2)ccc1OC,19%,13%[2.33 µM],-29%,13µM*,2.1µM*,-14%
CN1C(=O)Cc2cc(S(=O)(=O)N3CCOCC3)ccc21,-8%,40µM*,7%,0%,-27%,-6%[57.1 µM]
COc1cc(Br)c(CN2CCCN(C)CC2)cc1OC,29%,71µM*,-27%,-8%,-8%,-17%
CCn1c(CSc2nnc(-c3ccncc3)n2CCOC)nc2cc(C(=O)O)ccc21,36%,-32%,-22%,?,-7%,3%
SMILES,HP1b chromo inh,G9a block,BAZ2B block,ALOX12 inh,PLK1 PBD block,JMJD2A Tudor inh
COc1ccc(NS(=O)(=O)c2cc(NC(=O)c3cnc(C)cn3)ccc2N2CCCC2)cc1,17%,-12%[59 µM],-4%,-18%,-1%,-26%
C=CCc1cc(C)ccc1OCCOCCn1ccnc1,28µM*,10µM*,32µM*,-18%,-17%,3.2µM*
CCOC(=O)CN1CC23C=CC(O2)C(C(=O)Nc2ccc(OC)cc2OC)C3C1=O (stereo not drawn),51%,50µM*,3%,427%,2%,-13%
Cc1ccc(NC2c3ncccc3C(=O)N2Cc2ccc(F)cc2)cc1 (stereo not drawn),15%,?,-36%,-19%,-8%,-22%
CCCCN(C)CCNC(=S)Nc1ccc2nc(N3CCN(CC)CC3)cc(C)c2c1,-15%,45µM*,-4%,-6%,?,-18%
CCOC(=O)C1CCN(Cc2ccc(OC)c(C)c2OC)CC1,?,?,50µM*,?,-9%,1.1µM*
N#C/C(=C\c1cccc(O)c1)C(=O)N1CCCCC1,34%,/,2%,98%,-8%,-20%
C=CCN1CCN(C(=O)c2ccc(N3CC4CC(C3)[C@H]3CCCC(=O)N3C4)nc2)CC1 (stereo partly drawn),/,/,/,15%,/,/
COc1ccc(Nc2nc3ccccc3nc2C)cc1,38%,24%[59 µM],/,-26%,7%,-9%
O=C(Cc1cccc2ccccc12)Nc1ccc2c(c1)C(=O)NC2=O,17%,-3%,-10%,-1%,-9%,-16%
Cc1ccc2c(=O)c(-c3nc(-c4ccc(Cl)cc4)no3)cn(CC(=O)NCc3ccco3)c2n1,/,/,/,20µM*,/,/
Cc1cccc(Nc2ncnc3c2cnn3Cc2ccccc2)c1,23%,50µM*,?,?,24µM*,?
Cc1cc(C)c(CN2CCC(n3nccc3NC(=O)CCOc3ccccc3)CC2)cc1C,44%,-9%,-17%[57.1 µM],-8%,-8%,-28%
CCCN1C(=O)C(Cc2nc3ccccc3c(=O)n2C)c2cc(Br)ccc21 (stereo not drawn),/,/,/,3%,/,/
CCc1ccc(S(=O)(=O)O)cc1,/,-47%[12.7 µM],/,/,/,/
COc1cc(NC(=O)COC(=O)CNC(=O)c2ccc(C)s2)cc(OC)c1,?,-1%,-4%,-6%,24µM*,-8%[11.4 µM]
CC(=O)c1ccc(N2CCN(CC(O)COC(c3ccccc3)c3ccccc3C)CC2)cc1 (stereo not drawn),45µM*,8.9µM*,25µM*,0.63µM*,-17%,4.5µM*
NC(=O)c1ccccc1NC(=S)NC(=O)CCc1ccccc1,?,4.5µM*,-6%,?,15µM*,79µM*
CC(C)(C)C1CCC(OCC(O)CN2CCCC2)CC1 (stereo not drawn),33%,/,-1%,-2%,-5%,-1%
Cn1c(N)c(C(=O)COC(=O)Cc2ccc(Br)cc2)c(=O)n(C)c1=O,20%,/,/,13%,-1%,-4%
COC(=O)c1ccc(-n2cncn2)c([N+](=O)[O-])c1,-9%,0%,0%,-12%,27µM*,?
COc1cc(NC(=O)c2ccc(F)cc2)c(OC)cc1NC(=O)CN1CCCCC1,16%,50µM*,-18%,48%,-11%,-19%
N#Cc1c(-c2ccccc2)cc(C2CC2)nc1SCC(=O)O,20%,11µM*,-32%,-16%,?,-26%

# Compound activity deposited in PubChem by National Center for Advancing Translational Sciences (NCATS).
